Compound activity from PubChem BioAssay.
CYP2C19 activ = human CYP2C19 activators, primary screen, biochemical, luminescence | activation factor at 5 µM | recombinant CYP2C19, luciferin-H EGE luminescence; hits give high values; 0 = fully inhibited enzyme, 1 = untreated enzyme | 96,000 tested, under 10 active | Cytochrome P450 2C19 (Homo sapiens), P33261;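 active = activation factor of at least 2 at 5 µM in the primary screen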
CYP2C19 inh = blockers of cytochrome P450 2C19 activity – biochemical, luminescence, ADME assay, primary screen; P33261; CYP2C19 Supersomes, luciferin-H EGE luminescence, 30 min; inhibition, % at 5 µM; 96,000 tested, 21% active; AID 778, 2007;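 active = CYP2C19 inhibition above a set limit at 5 µM in the primary screen, cut at about 50% in these data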
PostGolgi ctrl = growth inhibition of yeast control strain, primary screen, counter-screen for post-Golgi transport modulator project | 98,000 tested, 5% active | AID 738, 2007 | efflux-deficient yeast background strain, growth absorbance A615, 16 h | inhibition, % at 10 µM
PostGolgi yeast = phenotypic screen on post-Golgi transport, primary screen | post-Golgi transport phenotypic cell assay | inhibition, % at 10 µM | 98,000 tested, 0.9% active;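 note: yeast cells grown in 1536-well plates; yeast grown about 18 h at 30C before absorbance read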
CYP2C9 inhib = blockers of cytochrome P450 2C9 activity – biochemical, luminescence, ADME assay, primary screen | CYP2C9 Supersomes, luciferin-H conversion | inhibition, % at 5 µM | 96,000 tested, 20% active | AID 777, 2007;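 active = blocking of liver enzyme CYP2C9 beyond about 50% at 5 µM, limit read from the data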
Target sequence (P11712 whole entry, looked up): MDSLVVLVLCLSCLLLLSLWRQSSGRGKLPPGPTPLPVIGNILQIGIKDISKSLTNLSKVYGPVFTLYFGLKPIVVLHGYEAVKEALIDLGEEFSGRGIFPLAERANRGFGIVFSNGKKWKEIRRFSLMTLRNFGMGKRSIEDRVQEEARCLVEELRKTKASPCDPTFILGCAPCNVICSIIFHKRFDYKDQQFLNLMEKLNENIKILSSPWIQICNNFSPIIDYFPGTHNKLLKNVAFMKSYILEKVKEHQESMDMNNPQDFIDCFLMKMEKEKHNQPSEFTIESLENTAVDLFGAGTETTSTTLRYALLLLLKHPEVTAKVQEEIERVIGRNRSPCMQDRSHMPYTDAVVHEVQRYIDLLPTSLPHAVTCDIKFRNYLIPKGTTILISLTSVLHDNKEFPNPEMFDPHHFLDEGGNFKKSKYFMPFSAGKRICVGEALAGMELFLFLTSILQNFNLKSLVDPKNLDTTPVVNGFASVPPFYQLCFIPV
CYP2C9 act = human CYP2C9 activators, primary screen, biochemical, luminescence; recombinant CYP2C9, luciferin-H conversion; hits give high values; factor 1 = untreated enzyme, 0 = blocked; activation factor at 5 µM; 96,000 tested, 1.4% active;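 active = activation factor of 2 or more for CYP2C9 at a 5 µM dose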
A number is an active result; 0 = inactive; - = no result shown. An excerpt weighted towards active compounds, which were near 32% of everything screened. Cut-off read from the data, not from the text of the source, unless noted: active = inhibition above about 30%; inactive = the rest.

SMILES | CYP2C19 activ | CYP2C19 inh | PostGolgi ctrl | PostGolgi yeast | CYP2C9 inhib | CYP2C9 act
COc1ccc(-c2noc(CN3C(=O)c4ccccc4C3=O)n2)cc1 | 0 | 0 | 0 | 0 | 0 | 0
C=CCN1C(=O)/C(=C\c2ccc(Cl)cc2)N=C1SCC(=O)NC1CCCCC1 | 0 | 0 | 0 | 0 | 0 | 0
CNC(=O)NC(=O)CSc1nc2cc(C(=O)OC)ccc2c(=O)n1-c1ccccc1 | 0 | 0 | 0 | 0 | 0 | 0
COc1cc(C2Nc3ccccc3C(=O)N2c2ccc3c(c2)OCCO3)ccc1OCC(C)C (stereo not given) | 0 | 70.3 | 0 | 0 | 98.6 | 0
O=C(NCc1ccccc1)C1CCCN(C(=O)Nc2ccccc2)C1 (stereo not given) | 0 | 67 | 0 | 0 | 0 | 0
CCOc1ccc(NC(=O)CCN2CCCCC2)cc1 | 0 | 0 | 0 | 0 | 0 | 0
Cc1cc(C(=O)CSc2nnc(Nc3ccccc3F)s2)c(C)n1CC1CCCO1 (stereo not given) | 0 | 53 | 0 | 0 | 56 | 0
Cc1ccc(C(C)C)c(OCCCN2CC(C)OC(C)C2)c1 (stereo not given) | 0 | 75.8 | 0 | 82.7 | 0 | 0
CCCCC(=O)Nc1nn(CC(C)C)c2nc3ccccc3cc12 | 0 | 0 | 0 | 0 | 0 | 0
N#Cc1c(NC(=O)c2ccc(Cn3cc(Br)cn3)o2)sc2c1CCCCCC2 | 0 | 0 | 0 | 0 | 58.1 | 0
CSc1nc(SCC(=O)NCc2ccco2)c2c3c(sc2n1)CN(C)CC3 | - | - | 0 | 0 | - | -
CSc1nc(N2CCOCC2)c2ccccc2n1 | 0 | 0 | 0 | 0 | 0 | 0
COC(=O)c1ccc(CSCC(=O)Nc2cc(OC)cc(OC)c2)o1 | 0 | 0 | 0 | 0 | 64.1 | 0
Clc1ccc(-c2onc3c2CCCC3)cc1 | 0 | 0 | 0 | 0 | 0 | 0
Cn1c(=O)oc2cc(S(=O)(=O)NC(Cc3ccccc3)C(=O)N3CCCCC3)ccc21 (stereo not given) | 0 | 0 | 0 | 0 | 0 | 0
CN(C)c1oc(-c2ccccc2Cl)nc1P(=O)(c1ccccc1)c1ccccc1 | 0 | 0 | 0 | 31 | 67 | 0
CC1(C(=O)N2CC3(CC(c4ccccc4)=NO3)C[C@H]2C(=O)NCC(N)=O)CC1 (stereo not given in full) | 0 | 0 | 0 | 0 | 0 | 0
N#Cc1nc(COc2ccc(Br)cc2)oc1NCCCn1ccnc1 | 0 | 99.9 | 0 | 0 | 99.5 | 0
O=C(Nc1ccc2c(c1)OCO2)c1ccc(Br)o1 | 0 | 85 | 0 | 0 | 60 | 0
O=C(Cn1ncc2c(=O)oc3ccccc3c21)N1CCN(c2ccccn2)CC1 | 0 | 0 | 0 | 35 | 0 | 0
C=CCn1cc(-c2cccc(Cl)c2)cc(C#N)c1=O | 0 | 0 | 0 | 0 | 0 | 0
FC(F)(F)c1cccc(-c2ccc(-c3csnn3)o2)c1 | 0 | 56 | 0 | 0 | 0 | 0
O=C(CN1CCCCC1)Nc1cccc(Cl)c1Cl | 0 | 0 | 0 | 0 | 0 | 0
CN(c1ccccc1)S(=O)(=O)c1cc(C(=O)N2CCN(c3ccccn3)CC2)ccc1Cl | 0 | 73 | 0 | 0 | 99 | 0
Cc1ccc(S(=O)(=O)NC(=O)Nn2c(C)nnc2C)cc1 | 0 | 0 | 0 | 0 | 0 | 0
Cc1cccc(N(C(=O)c2sc(C)nc2C)C(C(=O)NCc2ccco2)c2ccccc2)c1 (stereo not given) | 0 | 0 | 0 | 0 | 0 | 0
Cc1cc(/C=N/n2cnnc2)c(C)n1-c1ccc(OCc2ccc(Cl)cc2Cl)cc1 | 0 | 0 | 96 | 0 | 0 | 0
COc1ccc(-n2c(Cc3cccn3C)nnc2SCC(=O)Nc2cccc(NC(C)=O)c2)cc1 | 0 | 0 | 0 | 0 | 0 | 0
CC1=C(C(=O)N(C)C)C(c2cccc(Cl)c2)NC(=O)N1 (stereo not given) | 0 | 0 | 0 | 0 | 0 | 0
